Consider eight compounds from PubChem BioAssay (NCI).

Experiment in all cases: NCI-60 one-dose screen, 48 h (100 = growth as untreated, 0 = no growth, -100 = all killed)
One experiment concerns HCT-15 colon. The conditions noted are these: 10 µM unless noted.
In a further experiment the test system is HT29 colon. The conditions noted are these: 10 µM unless noted.
The test system of another experiment is U251 CNS. The conditions noted are these: 10 µM unless noted.
The subject of the next experiment is PC-3 prostate. The conditions noted are these: 10 µM unless noted.
The next experiment has as its system SK-MEL-5 melanoma. The conditions noted are these: 10 µM unless noted.
The next experiment deals with UACC-62 melanoma. The note with it: 10 µM unless noted.
The test system of the next experiment is LOX IMVI melanoma. The note with it: 10 µM.
In the next experiment the test system is SK-MEL-28 melanoma. The conditions noted are these: 10 µM unless noted.
For the next experiment, the system named is SK-MEL-2 melanoma. The note with it: 10 µM unless noted.
The next experiment relates to EKVX NSCLC. The conditions noted are these: 10 µM unless noted.
Another experiment relates to SN12C renal. The conditions noted are these: 10 µM unless noted.
For the next experiment, the system named is UO-31 renal. The note with it: 10 µM unless noted.
For a further experiment, the system named is TK-10 renal. The note with it: 10 µM unless noted.
The subject of a further experiment is ACHN renal. The note with it: 10 µM unless noted.
The test system of the next experiment is CAKI-1 renal. The note with it: 10 µM unless noted.
The subject of another experiment is A498 renal. The note with it: 10 µM unless noted.
The subject of a further experiment is CCRF-CEM leukemia. The note with it: 10 µM unless noted.
The next experiment relates to MOLT-4 leukemia. The note with it: 10 µM unless noted.
In a further experiment the test system is SNB-19 CNS. The conditions noted are these: 10 µM unless noted.
Another experiment deals with SNB-75 CNS. The conditions noted are these: 10 µM unless noted.

The panel holds about 83,000 compounds, 20% with a hit somewhere; the sample as a whole holds those more often.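 Note: values are percent growth. 100 is the growth of untreated cells, values between 100 and 0 indicate rising inhibition; between -100 and 0 indicates cell death.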 Unmarked numbers belong to inactive results. The source made the active and inactive calls. The calls were made as follows: active = growth percent below 10; inactive = the rest.

As to `CCNc1nnnn1CC`, the growth in the experiment with HCT-15 colon is 99.7%; in the experiment on HT29 colon, 109%; with U251 CNS, 106%; in the experiment with PC-3 prostate, 97.3%; in the experiment on SK-MEL-5 melanoma it was 101%; with UACC-62 melanoma it was 106%. The growth with LOX IMVI melanoma was 98.7%; with SK-MEL-28 melanoma it was 113%; in the experiment with SK-MEL-2 melanoma, 122%; in the experiment with EKVX NSCLC, 94.5%; in the experiment with SN12C renal, 93%; with UO-31 renal, 108%. Also, the growth with TK-10 renal is 106%; with ACHN renal it was 110%; with CAKI-1 renal it was 99.4%; in the experiment on A498 renal, 83.8%; in the experiment with CCRF-CEM leukemia it was 103%; in the experiment on MOLT-4 leukemia it was 116%.

With `CCCCOS(=O)(=O)c1ccccc1`, the growth in the experiment on HCT-15 colon is 102%; in the experiment with HT29 colon, 104%; in the experiment on SNB-19 CNS, 103%; in the experiment with U251 CNS, 104%; in the experiment with PC-3 prostate, 101%; with SK-MEL-5 melanoma, 117%. For the same compound, the growth in the experiment on LOX IMVI melanoma was 97.1%; in the experiment on SK-MEL-28 melanoma, 126%; in the experiment on SK-MEL-2 melanoma, 99.9%; with EKVX NSCLC, 108%; in the experiment on SN12C renal it was 100%; with UO-31 renal, 99.8%. In addition, the growth was 106% in the experiment with TK-10 renal; 103% in the experiment on ACHN renal; 93.2% with CAKI-1 renal; 128% with A498 renal; 110% in the experiment on CCRF-CEM leukemia; 166% with MOLT-4 leukemia.

For `O=[N+]([O-])c1ccc2c(c1)Cc1ccccc1-2`, the growth with HCT-15 colon is 91%; in the experiment on SNB-75 CNS it was 88.9%; in the experiment with SNB-19 CNS, 94.9%; in the experiment with U251 CNS it was 90.9%; with PC-3 prostate, 96.7%; in the experiment with SK-MEL-5 melanoma, 97.7%. Moreover, the growth in the experiment on UACC-62 melanoma was 91.6%; in the experiment with LOX IMVI melanoma, 100%; in the experiment on SK-MEL-28 melanoma, 110%; in the experiment with EKVX NSCLC it was 61.1%; with SN12C renal it was 101%; in the experiment with UO-31 renal, 82.9%. For the same compound, the growth in the experiment with ACHN renal is 94.2%; in the experiment on CAKI-1 renal it was 99%; in the experiment on A498 renal, 82.4%; with CCRF-CEM leukemia, 91.4%; with MOLT-4 leukemia, 86.2%.

On to `Cc1cc(N/N=C/c2ccccn2)nc2ccccc12`, for which the growth with HT29 colon was 20.3%; in the experiment with SNB-75 CNS it was 30.8%; in the experiment with SNB-19 CNS, 24.6%; in the experiment with U251 CNS, 4.92% (active); with PC-3 prostate it was 28.3%; in the experiment with SK-MEL-5 melanoma, -43.7% (active). Also, the growth in the experiment on UACC-62 melanoma was -46.5% (active); in the experiment on LOX IMVI melanoma, 4.97% (active); in the experiment with SK-MEL-28 melanoma it was 18.1%; in the experiment with SK-MEL-2 melanoma it was 50.2%; with SN12C renal, 17.4%; in the experiment with UO-31 renal it was -8.77% (active). The growth in the experiment on TK-10 renal was 34.1%; in the experiment on ACHN renal it was 0.182% (active); in the experiment with CAKI-1 renal, -8.9% (active); in the experiment with A498 renal it was 27.7%; in the experiment on CCRF-CEM leukemia, 2.52% (active); in the experiment with MOLT-4 leukemia it was 5.97% (active).

On to `COC(=O)c1cc([N+](=O)[O-])cc([N+](=O)[O-])c1Cl`, for which the growth in the experiment with HCT-15 colon is -4.09% (active); in the experiment with HT29 colon, -85.2% (active); in the experiment on SNB-19 CNS, 104%; in the experiment on PC-3 prostate, 97%; in the experiment with SK-MEL-5 melanoma, 107%; in the experiment on UACC-62 melanoma, 90.6%. For the same compound, the growth in the experiment with LOX IMVI melanoma is 57.7%; in the experiment on SK-MEL-28 melanoma, 108%; with SK-MEL-2 melanoma, 87.4%; in the experiment with EKVX NSCLC, 98.1%; in the experiment on SN12C renal, 99.8%; in the experiment on UO-31 renal it was 79.1%. For the same compound, the growth with TK-10 renal was -41.3% (active); in the experiment with ACHN renal, 15.6%; with CCRF-CEM leukemia, 29.8%; with MOLT-4 leukemia, 26.6%.

For the compound `CC(C)(C)c1ccc(O)c(Br)c1`, the growth was 104% with HCT-15 colon; 103% in the experiment on HT29 colon; 106% in the experiment on U251 CNS; 101% in the experiment with PC-3 prostate; 96.4% in the experiment on SK-MEL-5 melanoma; 98.2% in the experiment with UACC-62 melanoma. The growth was 98.3% with LOX IMVI melanoma; 102% in the experiment on SK-MEL-28 melanoma; 94.6% in the experiment with SN12C renal; 86.5% in the experiment on UO-31 renal; 111% in the experiment on TK-10 renal; 104% in the experiment with ACHN renal. Also, the growth in the experiment with CAKI-1 renal is 96.4%; in the experiment on A498 renal, 73.4%; with CCRF-CEM leukemia it was 7.22% (active); with MOLT-4 leukemia, 112%.

With `Cc1oc2c(C)c3oc(=O)cc(C)c3cc2c1CCl`, the growth in the experiment with HCT-15 colon is 91.8%; with SNB-19 CNS, 81.5%; in the experiment on U251 CNS, 82.9%; in the experiment on PC-3 prostate it was 91%; in the experiment with SK-MEL-5 melanoma it was 77.6%; with UACC-62 melanoma it was 44.3%. Further, the growth with LOX IMVI melanoma was 56.6%; in the experiment with SK-MEL-28 melanoma it was 93.3%; with SK-MEL-2 melanoma, 109%; in the experiment on SN12C renal, 67.8%; in the experiment with UO-31 renal, 47.6%; in the experiment with TK-10 renal, 86.1%. Further, the growth in the experiment on ACHN renal is 78.3%; in the experiment with CAKI-1 renal, 51.8%; with A498 renal, 61.8%; in the experiment on CCRF-CEM leukemia, 47.6%; with MOLT-4 leukemia it was 63.6%.

For the compound `C[n+]1ccccc1C[n+]1ccccc1`, the growth in the experiment with HT29 colon is 103%; in the experiment on SNB-75 CNS it was 101%; with SNB-19 CNS, 104%; in the experiment with U251 CNS, 109%; in the experiment on PC-3 prostate it was 91.4%; with SK-MEL-5 melanoma, 105%. In addition, the growth was 105% with UACC-62 melanoma; 114% in the experiment on LOX IMVI melanoma; 98.3% with SK-MEL-28 melanoma; 94.4% with SK-MEL-2 melanoma; 113% with EKVX NSCLC; 105% with SN12C renal. In addition, the growth with UO-31 renal was 90.5%; in the experiment with TK-10 renal it was 98.9%; in the experiment with ACHN renal, 112%; in the experiment on CAKI-1 renal, 114%; in the experiment with A498 renal, 109%; with CCRF-CEM leukemia, 92.7%. Also, the growth in the experiment with MOLT-4 leukemia was 83.6%.
